Experimental data: PubChem BioAssay (NCATS)
A number with no mark means an inactive call. Results filed as inconclusive are left out. The source made the active and inactive calls. Unless noted, calls come from the whole dose curve; as a rule, active = well fitted curve in either direction with a large enough effect (not every such curve was filed as active); inconclusive = small, poorly fitted or top-dose-only effect, or another doubt; inactive = flat fitted curve, though single readings scatter.

Tests used:
[1] = biological target: Lysosomal acid glucosylceramidase (Homo sapiens) (UniProt P04062); test: Glucocerebrosidase-p2 (AID 348; in the data active = potency below about 10 µM; note: potency is the fitted concentration of half-maximal effect); settings: purified GBA, blue fluorogenic substrate, 40 min
Chain of Lysosomal acid glucosylceramidase (Homo sapiens) (P04062 whole entry, looked up): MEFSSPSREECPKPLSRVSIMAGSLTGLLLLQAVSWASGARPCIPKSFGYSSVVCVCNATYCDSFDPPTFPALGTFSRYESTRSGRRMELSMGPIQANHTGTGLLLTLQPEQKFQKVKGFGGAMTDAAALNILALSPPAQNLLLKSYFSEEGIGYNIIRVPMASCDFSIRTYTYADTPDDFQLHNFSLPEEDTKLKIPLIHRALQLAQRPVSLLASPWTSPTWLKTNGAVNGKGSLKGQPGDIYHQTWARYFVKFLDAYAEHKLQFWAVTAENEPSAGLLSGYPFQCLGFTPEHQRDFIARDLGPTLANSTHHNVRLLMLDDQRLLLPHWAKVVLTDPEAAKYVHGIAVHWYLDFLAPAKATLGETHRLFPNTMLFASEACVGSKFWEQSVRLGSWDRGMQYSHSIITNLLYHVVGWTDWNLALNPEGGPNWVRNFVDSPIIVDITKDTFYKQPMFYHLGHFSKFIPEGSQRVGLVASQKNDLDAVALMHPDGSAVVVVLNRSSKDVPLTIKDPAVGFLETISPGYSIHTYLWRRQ
Summary of the method: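 Normal human glucocerebrosidase (0.2 nM) with blue fluorogenic substrate (80 uM final) in citrate/phosphate pH 5.9 with 10mM sodium taurocholate, 0.01% tween-20; 40 min RT, NaOH/glycine stop; fluorescence Ex 365/Em 440; AC50 from a titration from 0.6 nM upwards.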

[2] = AP1 Signaling Pathway (AID 357); settings: ME-180 AP-1-bla reporter, EGF-induced, beta-lactamase ratio, 5 h; at 7.69 µM (top of the series) unless noted;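 note: ME-180 reporter cells stimulated with EGF at its EC50 level; % is set by controls: 0 for no effect and ±100 for the full control effect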
Summary of the method: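 Titration-series screen for positive or negative modulators of EC50 EGF-induced signaling in ME-180 cells carrying an AP-1-driven beta-lactamase reporter. After 5 hours at 37 degrees Celsius, CCF4 460nm/530nm emission ratio gave %Activity; AC50 values derived.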

[3] = biological target: Cytochrome P450 1A2 (Homo sapiens) (UniProt P05177); test: p450-cyp1a2 (AID 410; calls by dose curve; note: potency is the fitted concentration of half-maximal effect;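 for activity change, negative = inhibition: -100% = full effect of reference inhibitor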); settings: recombinant CYP1A2, luciferin-ME demethylation, luminescence; series mostly up to 57 µM
Chain of Cytochrome P450 1A2 (Homo sapiens) (P05177 whole entry, looked up): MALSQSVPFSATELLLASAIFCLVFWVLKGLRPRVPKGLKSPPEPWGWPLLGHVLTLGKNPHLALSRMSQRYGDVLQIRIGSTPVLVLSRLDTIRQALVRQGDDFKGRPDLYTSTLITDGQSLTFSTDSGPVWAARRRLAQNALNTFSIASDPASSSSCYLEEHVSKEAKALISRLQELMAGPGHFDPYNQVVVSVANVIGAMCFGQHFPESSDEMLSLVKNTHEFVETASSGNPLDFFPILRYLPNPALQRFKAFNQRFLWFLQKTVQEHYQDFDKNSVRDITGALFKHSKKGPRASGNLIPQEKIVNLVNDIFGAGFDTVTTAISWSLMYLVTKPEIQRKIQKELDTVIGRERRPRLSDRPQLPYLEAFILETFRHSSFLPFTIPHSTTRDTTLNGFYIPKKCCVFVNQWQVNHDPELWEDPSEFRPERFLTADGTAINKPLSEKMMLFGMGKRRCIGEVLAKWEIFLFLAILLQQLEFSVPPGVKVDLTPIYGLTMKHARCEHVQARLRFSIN
Summary of the method: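 Read-out is luminescence from luciferin produced by CYP1A2 demethylation of Luciferin-ME (100uM, at Km). Detection reagent stopped the 60 min NADPH-dependent reaction; signals were normalized to 57 uM furafylline.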

[4] = NFAT Signaling Pathway (AID 444); settings: Jurkat NFAT-bla M1, carbachol, beta-lactamase ratio, 5 h; at 7.69 µM (top of the series) unless noted;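 note: carbachol stimulus at about its EC50 of 1 µM final; % is set by controls: 0 for no effect and ±100 for the full control effect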
Summary of the method: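 Jurkat cells with NFAT-driven β-lactamase reporter and co-expressed M1 receptor, stimulated with carbachol (final 1 uM, ~EC50), compound titration, 5 h at 37 °C. CCF4 loaded 1 h at RT; 460/530 nm ratio gave %activity and AC50.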

[5] = Stat Signaling Pathway (AID 446); settings: ME-180 (cervical carcinoma) SIE beta-lactamase reporter, IL-6 stimulated, 5 h; at 7.69 µM (top of the series) unless noted;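 note: ME-180 cervical cancer cells given 40 pM IL-6 alongside compound; SIE-controlled beta-lactamase reporter measured as 460/530 nm FRET emission ratio; % is set by controls: 0 for no effect and ±100 for the full control effect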
Summary of the method: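 Emission at 460 and 530 nm (excitation 405 nm) reports SIE-controlled beta-lactamase in ME-180 cells. Cells received compound with 40 pM IL-6 for 5 hrs at 37 C; data scaled between 300 pM IL-6 and 125 nM JAK-inhibitor controls.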

[6] = biological target: Glucocorticoid receptor (Homo sapiens) (UniProt P04150); test: GR-EFC Redistribution (AID 451; calls by dose curve; note: potency is the fitted concentration of half-maximal effect); settings: CHO-K1 GR-EFC translocation, beta-gal luminescence, 2 h
Chain of Glucocorticoid receptor (Homo sapiens) (P04150 whole entry, looked up, the tested form may be a part): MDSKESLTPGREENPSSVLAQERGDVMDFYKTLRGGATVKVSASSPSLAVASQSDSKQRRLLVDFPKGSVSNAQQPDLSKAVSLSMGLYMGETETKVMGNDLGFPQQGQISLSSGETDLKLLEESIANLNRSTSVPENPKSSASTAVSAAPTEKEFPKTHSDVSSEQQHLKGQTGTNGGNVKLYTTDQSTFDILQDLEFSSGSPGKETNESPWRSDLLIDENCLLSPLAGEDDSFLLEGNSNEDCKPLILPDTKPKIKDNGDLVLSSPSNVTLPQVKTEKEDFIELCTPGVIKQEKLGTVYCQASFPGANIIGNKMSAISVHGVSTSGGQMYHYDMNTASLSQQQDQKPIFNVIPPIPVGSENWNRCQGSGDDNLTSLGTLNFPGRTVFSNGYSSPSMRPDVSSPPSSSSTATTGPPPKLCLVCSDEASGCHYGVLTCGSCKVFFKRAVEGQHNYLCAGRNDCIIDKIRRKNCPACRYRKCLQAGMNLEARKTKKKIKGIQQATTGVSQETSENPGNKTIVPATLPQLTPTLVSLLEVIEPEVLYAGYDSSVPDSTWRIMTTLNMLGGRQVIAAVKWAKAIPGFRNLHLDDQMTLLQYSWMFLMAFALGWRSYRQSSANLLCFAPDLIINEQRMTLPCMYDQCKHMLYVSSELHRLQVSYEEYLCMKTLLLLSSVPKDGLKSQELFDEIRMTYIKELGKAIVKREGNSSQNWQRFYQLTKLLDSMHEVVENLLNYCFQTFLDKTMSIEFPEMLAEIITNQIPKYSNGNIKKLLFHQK
Summary of the method: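 CHO-K1 cells expressing nuclear EA and GR-ED fragments of b-gal; compounds titrated up to 46 uM final, 2 h at 37 C. GR nuclear translocation read as complemented b-gal luminescence after 1 h RT detection.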

[7] = biological target: Mitogen-activated protein kinase 10 (Mus musculus) (UniProt Q61831); test: JNK3 AlphaScreen Assay (AID 530); settings: JNK3 lysate, c-Jun phosphorylation; series mostly up to 57.1 µM;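 note: kinase came from lysate of stimulated human HepG2 cells; signal reports phosphorylation of biotinylated GST-cJun 1-79 at Ser73 with 10 µM ATP; % is set by controls: 0 for no effect and ±100 for the full control effect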
Summary of the method: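 HepG2 lysate (IL-1b/TNFa pre-activated) + biotin-GST-cJun 1-79 + anti-pSer73 cJun; cpd titration, 15 min RT; ATP 10 uM start; Tris pH 7.6, MgCl2, DTT, vanadate; beads in EDTA buffer; AlphaScreen.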

[8] = biological target: 3',5'-cyclic-AMP phosphodiesterase 4B (Homo sapiens) (UniProt Q07343); test: qHTS Assay for Inhibitors of PDE-IV (AID 607; active = well fitted activation curve with a large enough effect in the main read-out, with a control signal flat, not every such curve was filed as active; note: % of control where 0% means no effect); settings: HEK293 ACTOne CNG channel cells, membrane potential fluorescence; series mostly up to 22.9 µM
Chain of 3',5'-cyclic-AMP phosphodiesterase 4B (Homo sapiens) (Q07343 whole entry, looked up): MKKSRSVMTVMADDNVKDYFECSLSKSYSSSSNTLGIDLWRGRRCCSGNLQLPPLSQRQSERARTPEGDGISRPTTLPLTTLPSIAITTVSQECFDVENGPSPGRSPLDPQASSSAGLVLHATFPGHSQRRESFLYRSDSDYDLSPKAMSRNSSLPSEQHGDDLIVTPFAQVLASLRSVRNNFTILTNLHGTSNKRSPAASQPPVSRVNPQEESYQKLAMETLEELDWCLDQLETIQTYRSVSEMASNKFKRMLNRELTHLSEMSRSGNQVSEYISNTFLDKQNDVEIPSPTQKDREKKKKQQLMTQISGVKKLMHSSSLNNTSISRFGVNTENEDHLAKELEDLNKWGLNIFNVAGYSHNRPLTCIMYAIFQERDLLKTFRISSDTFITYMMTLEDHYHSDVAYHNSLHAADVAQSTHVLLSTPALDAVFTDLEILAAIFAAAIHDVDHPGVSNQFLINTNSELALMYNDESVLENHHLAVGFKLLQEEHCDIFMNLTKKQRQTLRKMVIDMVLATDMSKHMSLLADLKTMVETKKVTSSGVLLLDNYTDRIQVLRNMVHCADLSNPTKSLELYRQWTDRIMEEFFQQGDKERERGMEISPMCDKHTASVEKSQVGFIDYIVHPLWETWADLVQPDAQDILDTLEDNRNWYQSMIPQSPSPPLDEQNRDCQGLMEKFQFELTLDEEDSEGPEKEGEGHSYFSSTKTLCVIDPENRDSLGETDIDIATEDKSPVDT
Summary of the method: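 The readout is membrane depolarisation from a cAMP-sensing CNG channel, detected with a potential dye at ex 535/em 590. Cells were HEK293-derived (endogenous PDE-IV) at 1000 cells/well, titrated up to 22.9 uM final.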

[9] = Primary qHTS for small molecule stabilizers of the endoplasmic reticulum resident proteome: Secreted ER Calcium Modulated Protein (SERCaMP) assay (AID 1508630; active = well fitted curve in the direction sought with a large enough effect; an effect the other way counts as inactive or inconclusive; note: % is set by controls: 0 for no effect and ±100 for the full control effect); settings: SH-SY5Y GLuc-SERCaMP (Gaussia luciferase released on ER calcium loss) secretion, thapsigargin, luminescence; series mostly up to 38.4 µM
Summary of the method: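 The SH-SY5Y reporter protocol was run at 3 concentrations up to 38.3 uM (primary) or 11 concentrations (follow-up): 16 h compound, 100 nM thapsigargin for 4 h, then extracellular luciferase luminescence.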

[10] = biological target: Glucocorticoid receptor (Homo sapiens) (UniProt P04150); test: GR-GFP Redistribution (AID 450;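 active = compounds whose dose series gives a full or clear partial fitted curve of increased nuclear translocation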; note: potency is the fitted concentration of half-maximal effect); settings: U2OS GR-GFP nuclear translocation, laser cytometry, 2 h
[11] = biological target: Cytochrome P450 2C9 (Homo sapiens) (UniProt P11712); test: qHTS Assay for Inhibitors and Substrates of Cytochrome P450 2C9 (AID 883; active = well fitted curve in the direction sought with a large enough effect; an effect the other way counts as inactive or inconclusive; note: potency is the fitted concentration of half-maximal effect; nearly all actives have a fitted effect of over 60% in size); settings: recombinant CYP2C9, luciferin-H luminescence, 60 min; series mostly up to 57.1 µM
Chain of Cytochrome P450 2C9 (Homo sapiens) (P11712 whole entry, looked up): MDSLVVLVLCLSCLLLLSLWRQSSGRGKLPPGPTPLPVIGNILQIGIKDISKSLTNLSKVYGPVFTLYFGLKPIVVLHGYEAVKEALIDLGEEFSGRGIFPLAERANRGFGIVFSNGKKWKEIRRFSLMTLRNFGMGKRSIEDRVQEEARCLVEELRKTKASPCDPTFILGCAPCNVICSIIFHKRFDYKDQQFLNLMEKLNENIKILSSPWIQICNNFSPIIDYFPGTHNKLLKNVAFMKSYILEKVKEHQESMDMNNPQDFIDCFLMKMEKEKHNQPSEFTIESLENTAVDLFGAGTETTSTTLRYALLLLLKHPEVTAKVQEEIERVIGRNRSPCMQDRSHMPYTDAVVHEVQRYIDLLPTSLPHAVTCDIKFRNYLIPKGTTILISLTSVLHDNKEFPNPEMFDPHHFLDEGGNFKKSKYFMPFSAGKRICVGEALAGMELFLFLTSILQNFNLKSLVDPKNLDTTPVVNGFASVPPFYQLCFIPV
Summary of the method: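 10nM CYP2C9 + 100uM Luciferin-H (=KM), 25mM KPO4; cpd 10 min 37C; NADPH regen, 60 min 37C; stop/detect with P450 Glo-Buffer 20 min; luminescence. Norm. to 57uM sulphaphenazole as full inhibition.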

[12] = biological target: Cytochrome P450 3A4 (Homo sapiens) (UniProt P08684); test: qHTS Assay for Inhibitors and Substrates of Cytochrome P450 3A4 (AID 884; active = well fitted curve in the direction sought with a large enough effect; an effect the other way counts as inactive or inconclusive; note: potency is the fitted concentration of half-maximal effect; nearly all actives have a fitted effect of over 50% in size); settings: recombinant CYP3A4, Luciferin-PPXE luminescence; series mostly up to 57.1 µM
Chain of Cytochrome P450 3A4 (Homo sapiens) (P08684 whole entry, looked up): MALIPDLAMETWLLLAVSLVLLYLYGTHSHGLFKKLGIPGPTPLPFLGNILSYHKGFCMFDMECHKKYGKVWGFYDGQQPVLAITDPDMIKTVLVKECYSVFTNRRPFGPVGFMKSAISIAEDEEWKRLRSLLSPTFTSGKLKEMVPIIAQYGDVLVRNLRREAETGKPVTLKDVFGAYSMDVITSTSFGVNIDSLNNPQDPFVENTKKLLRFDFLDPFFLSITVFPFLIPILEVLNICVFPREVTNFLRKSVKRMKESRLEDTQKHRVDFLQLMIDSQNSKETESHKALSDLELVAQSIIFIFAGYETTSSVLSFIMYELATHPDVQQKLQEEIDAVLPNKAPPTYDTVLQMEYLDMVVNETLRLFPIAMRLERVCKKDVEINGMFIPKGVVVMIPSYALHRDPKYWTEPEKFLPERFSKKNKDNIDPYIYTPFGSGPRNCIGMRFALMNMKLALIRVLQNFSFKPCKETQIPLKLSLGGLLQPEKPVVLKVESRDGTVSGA
Summary of the method: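 Luminescent readout of luciferin produced by CYP3A4 (20 nM) dealkylation of Luciferin-PPXE, 25 uM (its KM). NADPH-driven reaction ran 60 min at RT after 10 min compound preincubation; data scaled to 57 uM ketoconazole as 100% inhibition.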

[13] = biological target: Cytochrome P450 3A4 (Homo sapiens) (UniProt P08684); test: qHTS Assay for Activators of Cytochrome P450 3A4 (AID 885; active = well fitted curve in the direction sought with a large enough effect; an effect the other way counts as inactive or inconclusive; note: nearly all actives have a fitted effect of over 65% in size); settings: recombinant CYP3A4, Luciferin-PPXE luminescence, 60 min; series mostly up to 57.1 µM
Summary of the method: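 Activators are scored by enhanced luminescence from CYP3A4 conversion of luciferin-PPXE (25uM, equal to KM) to luciferin, after 60 min at RT with an NADPH-regenerating system.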

[14] = biological target: Cytochrome P450 2C19 (Homo sapiens) (UniProt P33261); test: qHTS Assay for Inhibitors and Substrates of Cytochrome P450 2C19 (AID 899; active = well fitted curve in the direction sought with a large enough effect; an effect the other way counts as inactive or inconclusive; note: % is set by controls: 0 for no effect and ±100 for the full control effect; nearly all actives have a fitted effect of over 60% in size); settings: recombinant CYP2C19, luciferin-H EGE luminescence; series mostly up to 57.1 µM
Chain of Cytochrome P450 2C19 (Homo sapiens) (P33261 whole entry, looked up): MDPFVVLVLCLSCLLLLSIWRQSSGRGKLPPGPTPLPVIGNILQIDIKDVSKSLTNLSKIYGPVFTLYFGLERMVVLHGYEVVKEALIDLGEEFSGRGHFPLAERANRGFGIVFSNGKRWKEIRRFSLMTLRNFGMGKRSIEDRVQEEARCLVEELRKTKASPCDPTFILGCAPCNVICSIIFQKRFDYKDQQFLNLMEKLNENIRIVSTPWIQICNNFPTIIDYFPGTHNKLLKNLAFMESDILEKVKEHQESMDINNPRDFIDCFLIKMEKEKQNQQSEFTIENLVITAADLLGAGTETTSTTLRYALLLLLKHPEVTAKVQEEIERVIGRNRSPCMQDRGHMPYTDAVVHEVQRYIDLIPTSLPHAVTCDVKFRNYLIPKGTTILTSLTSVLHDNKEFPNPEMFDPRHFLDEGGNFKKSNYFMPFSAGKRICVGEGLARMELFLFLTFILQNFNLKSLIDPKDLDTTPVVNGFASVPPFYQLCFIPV
Summary of the method: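 Luminescent read-out of luciferin formed from Luciferin-H EGE (10uM, equal to KM). Enzyme 5nM in 50mM KPO4; compound added, 10 min at 37C, then NADPH regenerating system for 60 min at 37C. Full inhibition defined by 57uM ketoconazole.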

Structure (SMILES)	Potency [1]	activity change, negative = inhibition [2]	Potency [3]	activity change, negative = inhibition [4]	activity, negative = inhibition [5]	Potency [6]	Potency [7]	Potency [8]	outcome [9]	Potency [10]	Potency [11]	Potency [12]	Potency [13]	Potency [14]
CC(=O)N1CCC2(CC1)CCN(c1ccc(-c3ccccc3)cc1)CC2	> 11.4 µM	47.5%	10 µM (active)	-28%	-16.9%	> 46 µM	inactive	inactive	inactive					
COc1cccc(Cn2c(=O)cnc3cnc(Oc4cccc(Cl)c4)nc32)c1	> 11.4 µM	-19.7%	12.6 µM (active)	-4.32%	-20.6%	> 46 µM	inactive		inactive	> 9.22 µM	3.98 µM (active)	5.01 µM (active)	inactive	
CC(=O)N1CCC2(CCCN(c3ncccn3)C2)CC1	> 11.4 µM	-18.1%	inactive	4.89%	-2.74%	> 46 µM	inactive	inactive	inactive					
COCC(=O)N1CCC2(CCCN(C(=O)Nc3cccc(C#N)c3)C2)CC1	> 11.4 µM	-3.42%	inactive	-3.66%	-1.02%	> 46 µM	inactive	inactive	inactive					
O=c1cnc2cnc(OCc3ccccc3)nc2n1Cc1ccc(F)cc1	> 11.4 µM	-29.4%	12.6 µM (active)	-14.6%	-21.4%	> 46 µM	inactive		inactive	> 9.22 µM		5.01 µM (active)	inactive	
N#CCCn1c(=O)cnc2cnc(OCc3ccccc3)nc21	> 11.4 µM	-4.07%	12.6 µM (active)	0.323%	-5.03%	> 46 µM	inactive	inactive	inactive	> 9.22 µM				inactive
COc1cccc(Cn2c(=O)c(-c3ccccc3)nc3cnc(N(C)C)nc32)c1	> 11.4 µM	8.64%	10 µM (active)	-16.4%	11.4%	> 46 µM			inactive	> 9.22 µM			inactive	
CC(C)NC(=O)N1CCC2(CC1)CCN(C(=O)c1cccn1C)CC2	> 11.4 µM	15.2%	inactive	7.13%	2.35%	> 46 µM	inactive	inactive	inactive					
